The values below come from PubChem BioAssay (NCATS).

Values joined by “and” are separate entries in the source; they are usually repeats but may differ in a detail not shown here. Identical values can stand only once. Inconclusive results are not listed. Active and inactive are the calls of the source. Calls come from the whole dose curve; as a rule, active = well fitted activation curve with a large enough effect; inconclusive = small, poorly fitted or top-dose-only effect; inactive = no such curve, though single readings can be large or run the other way.
Potency is the fitted concentration of half-maximal effect.

In the assay the target is Cellular tumor antigen p53 (Homo sapiens) (UniProt P04637). The experiment in a line: Primary qHTS for small molecule compounds that upregulate eGFP-tagged delta133p53alpha (in N-terminal) cells. (AID 2060322).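 For activation: cells pre-induced with doxycycline then dosed without doxycycline; series mostly up to about 56 µM; 0% = DMSO vehicle and 100% = reference activator.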 Note: nearly all actives have a fitted effect of over 75% in size. As to conditions: NCI-H358 eGFP-delta133p53alpha fluorescence, 24 h; activation: stronger effect = higher value. The text has this: Assay Development and Screening Technology
Chain of Cellular tumor antigen p53 (Homo sapiens) (P04637 whole entry, looked up): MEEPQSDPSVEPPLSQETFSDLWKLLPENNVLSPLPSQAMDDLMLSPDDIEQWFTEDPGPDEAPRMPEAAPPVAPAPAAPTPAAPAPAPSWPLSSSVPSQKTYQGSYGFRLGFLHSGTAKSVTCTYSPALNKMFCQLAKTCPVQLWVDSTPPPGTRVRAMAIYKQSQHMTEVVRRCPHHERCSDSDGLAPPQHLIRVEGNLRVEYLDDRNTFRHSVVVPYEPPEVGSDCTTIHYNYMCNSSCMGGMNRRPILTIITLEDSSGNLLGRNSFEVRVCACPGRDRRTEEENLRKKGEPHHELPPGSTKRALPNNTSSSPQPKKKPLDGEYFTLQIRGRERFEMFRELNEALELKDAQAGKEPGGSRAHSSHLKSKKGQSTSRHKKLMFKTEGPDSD
National Center for Advancing Translational Sciences (NCATS),
National Institute of Health (NIH), Rockville, Maryland
Cellular senescence (CS) is one of the hallmarks of aging and age-related diseases. Senescent cells are characterized by an irreversible growth arrest, an increase in senescence-associated beta-galactosidase (SA-beta-gal) activity and p16INK4a expression, an activation of the DNA damage response pathways, and the emergence of a senescence-associated secretory phenotype (SASP).
Delta133p53alpha, a human/primate-specific p53 protein isoform, delays or inhibits the induction of CS and SASP in various types of human cells, including progeria-derived fibroblasts, primary normal astrocytes, and CD8+ T lymphocytes. Induction of delta133p53alpha with small molecule compounds may provide therapeutic opportunities for inhibition of senescence/SASP-associated pathologies in progeria syndromes, astrocyte-mediated neuroprotection in neurodegenerative diseases, and possibly prevention and treatment of a wider range of senescence- and aging-associated diseases.
Here we report the development and validation of a cell-based quantitative high throughput screening (qHTS) assay in 1,536-well format. This qHTS assay uses the NCI-H358 cell line with doxycycline-inducible expression of enhanced green fluorescent protein (eGFP)-tagged delta133p53alpha, which allows efficient and highly quantitative measurement of the protein levels.
PROTOCOL TABLE (as described by Inglese J, Shamu CE and Guy RK. 2007)
SEQUENCE No. (e.g., 1, 2, 3, etc.); […] (e.g., Cells, Incubation, Reagent, etc.); VALUE; DESCRIPTION.
1; Cells; 4uL; 800 doxycycline treated cells / well in doxycycline-free media, 1536-well black, clear-bottom low base Aurora microplates.
2; Compounds; 23 nL; Kalypsis pin tool (Wako) equipped with 1536-well pin heads, 5-azacytidine positive control.
3; Incubation; 24 hr; 37C, 5% CO2; 95% relative humidity.
4; Aspiration; 1x; BioTek EL406 washer dispenser (Agilent).
5; Fixing; 3.5% paraformaldehyde, BioTek EL406 washer dispenser (Agilent).
6; Washing; 1x PBS; BioTek EL406 washer dispenser (Agilent).
7; Nuclei staining; 1:1000 dilution of Hoechst 33342 (Thermofisher), BioTek EL406 washer dispenser (Agilent).
8; Incubation; 20 min; in the dark at room temperature.
9; Washing; 2x, 1x PBS (ThermoFisher), BioTek EL406 washer dispenser (Agilent).
10; Reagent; 10 uL; 1x PBS per well, sealed with clear adhesive tape.
NOTES (numbers refer to sequence numbers above).
1. NCI-H358 cells expressing eGFP-tagged delta133p53alpha were grown in T75 culture flasks and treated with doxycycline for 24h, at 10 ng/ml for eGFP-D133p53a cells (N-terminal cell) and 100 ng/ml for D133p53a-eGFP cells (C-terminal cells). Cells were trypsinized, counted using a Counted 3 Automated Cell Counter (Thermo Fisher), and diluted to a concentration of 200,000 cells/ml. A Multidrop Combi Reagent Dispenser (ThermoFisher) was used to dispense 800 cells/well in […] of doxycycline-free media, into 1536-well black/clear bottom low base plates (AuroraMicroplates).
2. After plating cells, 23 nl of compound library, DMSO vehicle control or positive control (5-azacytidine) were transferred by Pin Tool (Wako). The plate map layout was the same for each plate: (column 1) non-doxycycline treated cells + DMSO vehicle control; (column 2) doxycycline treated cells + DMSO vehicle control baseline; (column 3) doxycycline treated cells + positive control 57.5 uM final concentration 5-azacytidine; (column 4) doxycycline treated cells + serial dilution of 5-azacytidine, 16-point 1:2 titration spanning 1.8 nM to […] final concentration; (columns 5-48) doxycycline treated cells + titration of library compounds.
3. Cells were incubated at 37 °C, 5 % CO2, 95% RH with breathable metal lid for 24h.
4-10. […] After two washes, 10 ul of 1X PBS (Thermo Fisher) was dispensed to each well. Clear adhesive plate seals (VWR) were applied and plates stored at 4 °C.
11. […]
Regarding `CC12CCC3C(C)(C)C(O)CCC3(C)C1Cc1c(oc(C(=O)O)cc1=O)O2` (stereo not given), the activation is -9.92% (inactive).

Turning to `COC(=O)Nc1ccc(-c2nc(N3CCOCC3)c3cnn(C4CCN(Cc5cccnc5)CC4)c3n2)cc1`, the activation was 9.82% (inactive).

For the compound `COc1cc(Br)c(Nc2nc(-c3c(C)nc4ncccn34)cs2)c(Br)c1`, the activation was 14.8% (inactive).

Turning to `O=C(O)[C@@H](O)[C@H](O)[C@H](O)[C@@H](O)C(=O)O`, the activation is -1.67% (inactive).

In the case of `CNC[C@H](O)c1cccc(O)c1`, the activation is -9.21% (inactive) and 8.41% (inactive) and -4.95% (inactive).

Regarding `Clc1ccc(CN[C@H]2CCN(c3ncc(Br)cn3)C2)c(Cl)c1`, the activation was 3.57% (inactive).

In the case of `Cc1sc2c(c1C)C(c1ccc(Cl)cc1)=N[C@H](CC(=O)NCCCCNC(=O)COc1cccc3c1C(=O)N([C@H]1CCC(=O)NC1=O)C3=O)c1nnc(C)n1-2`, the Potency is 1.69 µM (active).

As to `CNCCc1ccccn1`, the activation is 5.02% (inactive).

Take `O=c1[nH]c(=O)n([C@H]2C[C@@H](O)[C@@H](CO)O2)cc1C=CBr`: the activation was 11.1% (inactive).

As to `Nc1nc2ccc(Cl)cc2n2c(-c3ccccc3)nnc12`, the activation is -21.3% (inactive).

On to `O=C1OC(c2ccc(O)cc2)C(O)=C1Cc1ccccc1` (stereo not given), for which the activation was -3.82% (inactive).

Consider `C1CCC[C@H]2CCCN3CC[C@@H](CCCCCC[C@@H]4CCCN5CC[C@@H](CC1)O[C@@H]45)O[C@@H]23`, for which the activation is -4.33% (inactive).

Consider `N#Cc1c(C2CCNCC2)cc(-c2c(O)cccc2OCC2CC2)nc1N`, for which the activation was -1.56% (inactive).

Consider `C[C@@H]1CC[C@@]2(OC1)O[C@H]1C[C@H]3[C@@H]4CC=C5C[C@@H](O)CC[C@]5(C)[C@H]4CC[C@]3(C)[C@H]1[C@@H]2C`, for which the activation is -4.46% (inactive).

For the compound `NC(N)=N/N=C/c1c(Cl)cccc1Cl`, the activation is 35% (inactive).

Turning to `C=C(C)C1CCC(C)C12CC(O)C1(C)OC1C2OC(=O)C(N)CCC(=O)O` (stereo not given), the activation was -6.11% (inactive).

Regarding `C[n+]1cc2c3c(ccc2c2ccc4cc5c(cc4c21)OCO5)OCO3`, the Potency is 1.9 µM (active) and 2.39 µM (active).

Consider `NC(N)=NC(N)=NCCc1ccccc1`, for which the activation was -18.4% (inactive) and -5.97% (inactive).

For the compound `N#Cc1cnc2cnc(NCc3cccnc3)cc2c1Nc1ccc(F)c(Cl)c1`, the Potency was 2.69 µM (active).

In the case of `FC(F)(F)C(F)(F)C(F)(F)C(F)(F)C(F)(F)C(F)(F)C(F)(F)C(F)(F)Br`, the activation was -14.1% (inactive).

Regarding `CNCc1ccc(-c2[nH]c3cc(F)cc4c3c2CCNC4=O)cc1`, the activation was 35.7% (inactive).

For the compound `O=C(NCCCc1ccccc1)C1CCC(CNS(=O)(=O)c2cccc3nsnc23)CC1` (stereo not given), the activation is -3.34% (inactive).

As to `COc1cc2nc(-c3cc(F)ccc3O)nc(N[C@@H]3CNC[C@@H]3C(C)(C)O)c2cc1OC`, the Potency was 34.3 µM (active).

In the case of `O=C1CCC(=O)N(O)CCCCCNC(=O)CCC(=O)N(O)CCOCCNC(=O)CCC(=O)N(O)CCCCCN1`, the activation was -16.8% (inactive).

On to `CC(=O)O[C@H]1CC[C@]2(C)[C@H]3CC[C@]4(C)Oc5oc(C)cc(=O)c5C[C@H]4[C@]3(C)CC[C@H]2C1(C)C`, for which the activation was 0% (inactive).

As to `CC(C)CCOC(=O)c1ccc(N(C)C)cc1`, the activation was 6.69% (inactive).

`CC(Cc1ccc(O)c(O)c1)(NN)C(=O)O` (stereo not given): the activation is -5.67% (inactive).

With `COc1cccc(OC)c1-c1nc(C(=O)N[C@@H](CC(C)C)C(=O)O)cn1-c1ccnc2cc(Cl)ccc12`, the activation is -8.59% (inactive).

On to `C=C1CC2[C@]3(C)C(=C(O)C(=O)[C@@]2(C)[C@]2(C(=O)OC)C(=O)C(C)OC(=O)[C@@]12C)C(C)(C)C(=O)CC3O` (stereo not given in full), for which the activation was 18.3% (inactive).

As to `C=CCNc1c(O)cc2c(O)c1C[C@@H](C)C[C@H](OC)[C@@H](O)[C@@H](C)C=C(C)[C@H](OC(N)=O)[C@@H](OC)C=CC=C(C)C(=O)N2`, the activation was 1.58% (inactive).

With `O=C(C=Cc1cccnc1)NCCCCC1CCN(C(=O)c2ccccc2)CC1`, the activation is 8.39% (inactive).

Take `O=C(c1cc(O)c(O)c(O)c1)c1ccc(O)c(O)c1O`: the activation is 23.2% (inactive).

On to `Cn1c(=O)cc(N2CCCC(N)C2)n(Cc2ccccc2C#N)c1=O` (stereo not given), for which the activation was 0% (inactive).

Take `CN(C)CCc1c[nH]c2ccc(CS(=O)(=O)N3CCCC3)cc12`: the activation was -5.58% (inactive).

As to `C=C[C@H]1C(O[C@@H]2O[C@H](CO)[C@@H](O)[C@H](O)[C@H]2O)OC=C2C(=O)N3CCc4c([nH]c5ccccc45)C3CC21` (stereo not given in full), the Potency was 5.22 µM (active).

As for `CCCCCCCCCCC[C@@H](C[C@@H]1OC(=O)[C@H]1CCCCCC)OC(=O)[C@H](CC(C)C)NC=O`, the activation was 2.82% (inactive).

As for `O=C(Nc1c(-c2cccs2)nc2ccccn12)c1ccc(Cl)cc1`, the activation is -8.59% (inactive).

Consider `CC1(C)CCCC2(C)C(C(=O)O)=CCC12` (stereo not given), for which the activation was -24.4% (inactive).

For `CC(C)(C)c1ccc(C(=O)Nc2cc(Cl)c(Br)cc2C(=O)O)cc1`, the activation is -3.67% (inactive).

Take `CC(C(=O)O)c1ccc(/C=C2\CCCCC2=O)cc1` (stereo not given): the activation is -13.4% (inactive).
